Reference: PubChem BioAssay
The source made the active and inactive calls.

System: not listed separately
Assay: CREB reporter modulators under forskolin, primary screen, cell-based, PC12, CRE-LacZ reporter, forskolin-stimulated (AID 1146);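 also: PC12 cells with 6xCRE LacZ reporter stimulated by forskolin 10 µM; beta-galactosidase reporter signal reflecting CREB driven transcription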
Conditions: luminescence, 4.5 h, higher = more signal, called active from +8 up or from −8 down

Structure (SMILES) | z-score
O=C1C2C=CC(C(O)c3ccccn3)N(Nc3ccc([N+](=O)[O-])cc3)C2C(=O)N1c1ccccc1 (centres undefined) | -0.0636 (inactive)
O=C1C2C=CC(C(O)C3CCCCC3)N(Nc3ccccc3F)C2C(=O)N1c1ccccc1 (centres undefined) | -0.904 (inactive)
C=C(CCCC)/C(=C/C[C@@H](OC(C)=O)c1ccc(OCCO)cc1)c1cc(C(=O)OC)ccc1OC | 0.574 (inactive)

Biological target: Streptavidin (Streptomyces avidinii) (UniProt P22629)
Assay: streptavidin binders on small-molecule microarray, primary screen, artefact control for SMM compound annotation, biophysical, 635/667 nm fluorescence (AID 1147);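 also: signal reflects streptavidin binding to arrayed compounds as a control protein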
Conditions: streptavidin binding, higher = more signal

Streptavidin (Streptomyces avidinii), sequence (P22629 whole entry, looked up): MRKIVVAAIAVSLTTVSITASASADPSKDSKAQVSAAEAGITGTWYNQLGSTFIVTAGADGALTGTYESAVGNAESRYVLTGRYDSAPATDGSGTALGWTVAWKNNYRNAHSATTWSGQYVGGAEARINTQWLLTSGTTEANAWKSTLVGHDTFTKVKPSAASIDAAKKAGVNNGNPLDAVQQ

Structure (SMILES) | composite z-score
CCOC(=O)C1=C[C@@H](C(C)(C)C)N(S(=O)(=O)c2ccc(C)cc2)[C@H]1c1ccc(OC)cc1 | 1.36
CCCCC(=C=CC[C@H](O)c1ccccc1OCCO)CCO | -0.356
C=CCC(OC(C)=O)[C@@H]1[C@@H](N(Cc2cccc3ccccc23)C(=O)c2ccc(C)cc2)c2cc(OCCCO)ccc2N1C(=O)Cc1ccc2ccccc2c1 (some centres undefined) | 0.652
COC(=O)[C@@]1(Cc2ccc(F)cc2)[C@@H]2C(=CC(=O)[C@H]2CC(=O)C(=O)N2CCCC2)CN1C(=O)c1ccccc1 | 0.696
COCCCNC(=O)[C@@]1(c2ccc([N+](=O)[O-])cc2)CC(=O)N(C2CCCCC2)[C@@H]1c1ccc(CO)cc1I | -0.16
C=CCOC(=O)[C@H]1[C@@H]2C(=O)O[C@@H](c3ccccc3)[C@@H](c3ccccc3)N2[C@@H](c2ccc(OCCOC(=O)[C@H]3C[C@H]4C(=O)NCC(=O)N4[C@H]3c3ccc(O)cc3)cc2)[C@]12C(=O)Nc1ccccc12 | 0.341
CC1CC/C=C\[C@H]2OC34C=CCN(CCN5CCOCC5)C(=O)[C@H]3N(C(CO)C(C)C)C(=O)[C@@H]4C2C(=O)O1 (some centres undefined) | -0.0429
CC(C)c1ccc(NN2C(C(O)c3ccccc3)C=CC3C(=O)N(c4ccccc4)C(=O)C32)cc1 (centres undefined) | 0.576
[N-]=[N+]=Nc1ccccc1C[C@@]1(C(=O)NCC(O)CO)N=C(c2ccc(OCCCO)cc2)O[C@@H]1c1ccccc1N=[N+]=[N-] (some centres undefined) | 1.23
C=C(CCCC)C(=O)CC[C@@H](OC(C)=O)c1ccc(OCCO)cc1 | -0.871
CN1C(=O)C2CC=C(C3=CCO[C@@H]3[C@H]3CCCN3S(=O)(=O)c3ccccc3[N+](=O)[O-])CC2C1=O (some centres undefined) | -0.102
CC(C)[Si](C#Cc1ccccc1)(O[C@H](c1ccccc1)c1cn(Cc2ccccc2)nn1)C(C)C | 0.983
COCCOC(=O)N1C(=O)[C@@]2(c3cc(C#CCNC(N)=O)ccc31)[C@H](C(N)=O)[C@H]1C(=O)O[C@H](c3ccccc3)[C@H](c3ccccc3)N1[C@@H]2c1ccc(O)cc1 | -0.0811
[N-]=[N+]=NCc1ccccc1C[C@]1(C(=O)N2CCCCC2)COC(c2ccc(OCCCO)cc2)=N1 | 0.997
C=CCNC(=O)[C@H]1[C@@H]2C(=O)O[C@@H](c3ccccc3)[C@@H](c3ccccc3)N2[C@@H](c2ccc(OCCO)cc2)[C@]12C(=O)N(C(=O)OCCOC)c1ccc(C#CCC(C(=O)OC)C(=O)OC)cc12 | 1.26
CCCCC(=C=CC[C@@H](O)c1ccccc1OCCO)C[C@@H](O)c1ccccn1 | -0.231
COC(=O)C(CC#Cc1ccc2c(c1)[C@]1(C(=O)N2)[C@H](C(=O)NC[C@H](O)c2ccccc2)[C@H]2C(=O)O[C@H](c3ccccc3)[C@H](c3ccccc3)N2[C@@H]1c1ccc(O)cc1)C(=O)OC | -0.765
COCCOC(=O)N1C(=O)[C@@]2(c3cc(C#CC4=CCCCC4)ccc31)[C@H](c1ccc(O)cc1)N1[C@H](c3ccccc3)[C@H](c3ccccc3)OC(=O)[C@H]1[C@@H]2C(=O)N1CCc2cc(OC)c(OC)cc2C1 | 0.112

Structure (SMILES) | composite z-score
CC[C@@H](O[Si](C#C[Si](C(C)C)(C(C)C)C(C)C)(C(C)C)C(C)C)c1cn(Cc2cccc(Cl)c2)nn1 | 0.424
C=C(CCCC)/C(=C/C[C@@H](OC(C)=O)c1cccc(OCCO)c1)c1cc(C(=O)OC)ccc1OC | -0.697
CCCN1C(=O)[C@@]2(c3ccc([N+](=O)[O-])cc3)CC(=O)N(C3CCCCC3)[C@@H]2c2ccc(CO)cc21 | -0.397
O=C1O[C@H](c2ccccc2)[C@H](c2ccccc2)N2[C@H]1[C@@H](C(=O)N1CCN(c3ncccn3)CC1)[C@]1(C(=O)Nc3ccc(C#CC4(O)CCCCCC4)cc31)[C@H]2c1ccc(O)cc1 | -0.0103
CC[C@@H](O[Si](C#C[Si](C(C)C)(C(C)C)C(C)C)(C(C)C)C(C)C)c1cn([C@H](CO)Cc2ccccc2)nn1 | 0.391
[N-]=[N+]=NCc1ccccc1[C@H]1OC(c2ccc(OCCCO)cc2)=N[C@@]1(CCS(=O)(=O)c1ccccc1)C(=O)O | 0.729
COC(=O)[C@@]1(Cc2ccc(F)cc2)[C@H]2c3cc(C(=O)N4CCCC4)n(Cc4ccc(OC(F)(F)F)cc4)c3C[C@H]2CN1C(=O)c1ccccc1 | -0.203
CC(C)(C)OC(=O)CC[C@]1(C(N)=O)N=C(c2ccc(OCCCO)cc2)O[C@H]1c1ccccc1N=[N+]=[N-] | 1.49
O=C1OCC=C[C@H]2OC34C=CCN(Cn5nnc6ccccc65)C(=O)[C@H]3N(CCO)C(=O)[C@@H]4[C@@H]12 (some centres undefined) | -1.02
COc1cccc(C)c1NC(=O)O[C@H]1[C@H](OC(=O)Nc2ccc3c(c2)OCO3)[C@H](OC(=O)Nc2ccc3c(c2)OCO3)[C@@H](OC)O[C@@H]1CO | 1.2
CN1C(=O)C2C=CC(C(O)c3cccs3)N(N(c3ccccc3)c3ccccc3)C2C1=O (centres undefined) | 0.827
[N-]=[N+]=NCc1ccccc1[C@H]1OC(c2ccc(OCCCO)cc2)=N[C@@]1(Cc1ccccc1N=[N+]=[N-])C(=O)O | 1.55
C[C@H]1C2[C@H](Cc3ccccc3)NC(=O)[C@]23C(=O)N[C@@H](Cc2ccccc2)C(=O)N2CCC[C@H]2C(=O)NC/C=C/CC/C=C/C3[C@@H]2O[C@]12C (some centres undefined) | -0.423
COc1ccc(C(=O)Nc2ccc(CN3C(=O)[C@]4(O[C@H](CC(=O)N(CCO)Cc5ccccc5)[C@@H]([Si](C)(C)c5ccc(OC)cc5)[C@@H]4C)c4ccccc43)cc2)cc1 | -0.138
CCCC=C(CCC)[C@@H](NC(=O)c1ccc(C(=O)OC)cc1)c1ccc(C(=O)OC)cc1 | 0.239
O=C1C2C=CC(C(O)c3ccccn3)N(Nc3ccc([N+](=O)[O-])cc3)C2C(=O)N1c1ccccc1 (centres undefined) | 1.24
O=C1C2C=CC(C(O)C3CCCCC3)N(Nc3ccccc3F)C2C(=O)N1c1ccccc1 (centres undefined) | 1.5
C=C(CCCC)/C(=C/C[C@@H](OC(C)=O)c1ccc(OCCO)cc1)c1cc(C(=O)OC)ccc1OC | 0.313
